# Screening results: PubChem BioAssay, National Center for Advancing Translational Sciences (NCATS)
# Sm TGR block = inhibitors of Schistosoma mansoni thioredoxin glutathione reductase; Q962Y6; purified TGR, DTNB reduction, TNB absorbance 405 nm; Potency, µM (doses to about 114 µM), without a hit: at the highest dose activity change, negative = inhibition, usual class: inhibitors; hit rate 3% among 360,000; further: potency means the concentration at half of the fitted maximal effect; on the % scale 0 is the no-effect control and ±100 the full control effect; nearly all actives have a fitted effect of over 60% in size
#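 Kinetic colorimetric format: TGR-catalysed, NADPH-driven DTNB reduction monitored via TNB absorbance. Enzyme dispensed at 20 nM; compound exposure 15 min at room temperature before reaction start.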
# FBPA Giardia inh = blocks Giardia fructose-bisphosphate aldolase activity; Potency, µM (series often up to 59.6 µM), for inactives: top-dose activity, negative = inhibition, hits mostly inhibitors; hit rate 0.71% among 290,000; purified Giardia FBPA; AID 2451; further: potency means the concentration at half of the fitted maximal effect; on the % scale 0 is the no-effect control and ±100 the full control effect; nearly all actives have a fitted effect of over 55% in size
# Target sequence (A8B2U2 whole entry, looked up): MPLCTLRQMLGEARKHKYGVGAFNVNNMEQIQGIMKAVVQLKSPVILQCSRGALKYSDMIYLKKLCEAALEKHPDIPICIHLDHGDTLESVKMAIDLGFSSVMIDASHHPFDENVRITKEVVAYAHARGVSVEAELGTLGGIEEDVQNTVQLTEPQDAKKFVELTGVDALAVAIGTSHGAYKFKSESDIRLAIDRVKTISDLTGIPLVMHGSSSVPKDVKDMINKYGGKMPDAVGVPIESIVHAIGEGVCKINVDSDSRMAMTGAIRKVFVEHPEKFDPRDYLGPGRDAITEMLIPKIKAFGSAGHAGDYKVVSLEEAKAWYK
#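 Giardia FBPA (40 nM reagent) was preincubated 10 min at RT with compound (up to 57.5 uM final), then substrate plus GAPDH/TPI/NAD/arsenate coupling system with diaphorase/resazurin was added; resorufin fluorescence (525/598 nm) was read after 20 min.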
# LmPK inh = inhibitors of Leishmania mexicana pyruvate kinase | Q27686 | purified LmPK, Kinase-Glo ATP luminescence, 1 h | Potency, µM (series often up to 57.5 µM), for the others: top-dose activity change, negative = inhibition, most hits filed as inhibitors | hit rate 0.37% among 290,000; further: potency means the concentration at half of the fitted maximal effect; on the % scale 0 is the no-effect control and ±100 the full control effect
#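 0.1 nM LmPK, 0.5 mM PEP, 0.1 mM ADP; 50 mM imidazole pH 7.2, 7 mM MgCl2, 50 mM KCl; 1 h RT. Kinase-Glo luminescence readout, normalized to no-enzyme (full inhibition) and uninhibited wells.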
# TbPYK inhibitor = inhibitors of Trypanosoma brucei pyruvate kinase | Potency, µM (top dose mostly 76.8 µM), without a hit: at the highest dose activity, negative = inhibition, actives largely listed as inhibitors | Q57TT1 | AID 624173 | TbPYK enzyme, Kinase-Glo Plus ATP luminescence, 45 min | hit rate 0.12% among 410,000; further: potency means the concentration at half of the fitted maximal effect; on the % scale 0 is the no-effect control and ±100 the full control effect; nearly all actives have a fitted effect of over 50% in size
#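 ADP (130 uM final) triggers the TbPYK reaction after compound addition; incubation is 45 min at room temperature. Kinase-Glo Plus is then added and luminescence imaged. Normalized data are fitted to concentration-effect curves.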
# CHX counter = counter-screen for Shiga toxin inhibitors: cycloheximide protein synthesis inhibition; cell reporter, cycloheximide protein synthesis inhibition counterscreen; max response, %; hit rate 12% among 300,000; in the data active means max response mostly above about 13%, no sharp cut-off; inactive means mostly below about 14%; further: read at 38.3 µM for the half of the compounds with a filed dose; 0% is about no effect
# Shiga toxin inh = Shiga toxin inhibition | hit rate 9.2% among 290,000 | Vero cells, Shiga toxin protein synthesis inhibition reporter | AID 2315 | inhibition, % at 38.7 µM; in the data active means inhibition mostly above about 28%, no sharp cut-off; inactive means mostly below about 43%; further: 0% is about no effect
# The depositor's hits bear a star; ? = inconclusive; · = not tested or not shown; [ ] = another dose, or the depositor's remark. Only a selection was taken, and hits are over-represented in it overall. Unless noted, the call rests on the fitted dose curve; in most records, active means well fitted curve in the direction sought with a large enough effect; inconclusive means small, poorly fitted or top-dose-only effect, or another doubt; inactive means no such curve, though single readings can be large; an effect the other way counts as inactive or inconclusive.
SMILES,Sm TGR block,FBPA Giardia inh,LmPK inh,TbPYK inhibitor,CHX counter,Shiga toxin inh
COCCN(C(C)=O)c1nnc(-c2cnccn2)s1,0.0%,-4.0%,1.8%,-5.8%,3.6,-10.6
CCCOc1ccc(CSc2nnc(CCC)n2N)cc1,9.7%,5.8%,3.9%,-1.4%,11.1,18.3
CC(C)C(=O)Nc1ccc(Nc2ccccc2)cc1,-17.6%,-0.1%,4.8%,-4.7%,17.3*,15.3
CC(C)Oc1ccccc1/C=N/Nc1ccccc1[N+](=O)[O-],3.9%,1.3%,-1.8%,-7.6%,64.6*,86.8*
Cc1ccc(-c2nc(Nc3ccc(O)cc3)c3ccccc3n2)cc1,-2.8%,8.5%,0.0%,-8.1%,13.8*,55.7
COc1ccc(N2C(=O)c3ccccc3C2O)cc1 (configuration not stated),-8.6%,10.1%,-6.7%,-1.3%,19.8*,·
O=C(c1ccc2c(c1)N(Cc1ccc(Cl)cc1)C(=O)c1ccccc1S2=O)N1CCC(Cc2ccccc2)CC1 (configuration not stated),-0.3%,·,·,-3.9%,·,·
CCOc1ccc(-c2c(C)nn3c(C)c(C(=O)NCCc4ccccc4)cnc23)cc1OCC,3.9%,·,·,1.7%,·,·
COc1ccc(C2CC(=O)C(CS(=O)(=O)c3ccccc3)C(=O)C2)cc1 (configuration not stated),1µM*,?,-5.1%,0.1%,5.8,-2.1
COCCNC(=O)C(=O)NCC1OCCN1S(=O)(=O)c1cc(F)ccc1F (configuration not stated),·,·,·,4.6%,·,·
N#CCCN(C(=O)COC(=O)CCC(=O)c1ccc(F)cc1)c1ccccc1,39.8µM*,·,·,0.0%,·,·
O=S(=O)(c1ccc2c(c1)OCCO2)N1CCN(S(=O)(=O)c2cc(F)c(F)cc2F)CC1,·,·,·,·,-9.5,-11.4
O=C(Nc1ccccc1F)c1ccc([N+](=O)[O-])s1,?,-4.8%,0.2%,2.1%,38.4*,83.3
O=c1c2ccccc2cnn1Cc1n[nH]c(=S)n1-c1ccccc1Cl,-5.7%,-13.8%,?,?,-3.5,-9.3
O=S(=O)(CCc1ccccc1)c1nnnn1-c1ccccc1,·,2.2%,·,·,·,·
O=C(NCCc1c[nH]c2ccccc12)c1ccc2c(c1)OCO2,5.6%,5.0%,-2.4%,-3.0%,54.0*,108.2*
CCOC(=O)c1ccc(N=c2ssnc2Cl)cc1,-28.5%,?,-12.3%,35.5µM*,22.8*,52.8*
COc1ccc(C(=O)N(NC(=O)Oc2ccccc2)C(C)(C)C)cc1,-3.0%,1.5%,-0.5%,-8.5%,-3.5,32.8
COc1cccc(C2=CC(c3ccc(C)cc3)n3ncnc3N2)c1 (configuration not stated),17.8µM*,-3.3%,2.5%,·,-0.8,17.5
Cc1ccc(NC2CCCN(C(=O)c3ccc4[nH]ccc4c3)C2)cc1C (configuration not stated),-2.9%,-6.5%,1.1%,3.7%,-1.5,-10.8
COc1ccc(-c2nc(N3CCN(S(=O)(=O)c4ccccc4)CC3)c3ccccc3n2)cc1,·,·,·,·,17.9,47.8
Cc1ccc(-n2nnnc2CNC(=O)c2ccc(F)cc2)cc1C,6.4%,·,·,1.3%,·,·
O=C(NC1CCCCC1)c1ccc(CSc2nc3ccncc3n2Cc2cccc(F)c2)cc1,-3.1%,·,·,2.1%,·,·
Cc1nc(-c2ccc3c(c2)OCO3)cs1,4.9%,-8.2%,-8.6%,-11.8%,16.0*,42.8*
Cc1cnc(C(=O)Nc2nc(-c3ccccc3)cs2)cn1,-8.9%,-0.2%,3.4%,-6.4%,-1.6,4.1
SMILES,Sm TGR block,FBPA Giardia inh,LmPK inh,TbPYK inhibitor,CHX counter,Shiga toxin inh
Nc1nc(N)nc(COc2ccccc2)n1,0.4%,0.8%,-18.1%,-2.0%,41.5*,95.8*
COc1ccc(OC)c(NC(=O)c2nc3ccccc3s2)c1,-1.1%,0.4%,1.1%,-0.7%,31.4*,44.3
COc1ccc(NC(=O)CCS(=O)(=O)c2nc(-c3cccs3)cc(C(F)(F)F)n2)cc1,20µM*,·,·,-7.3%,·,·
Cc1ccc2cc(C=C(C#N)C#N)c(Cl)nc2c1,2.82µM*,-18.1%,-5.0%,-3.3%,17.8,-16.2
O=[N+]([O-])c1cc2c(cc1CN1CCN(c3ccccc3)CC1)OCO2,-0.4%,-0.7%,-2.2%,-5.7%,34.9*,·
Cc1cc(C)n(C(=O)CSc2nc3ccccc3o2)n1,-1.7%,15.7%,-0.7%,5.3%,17.9*,11.7
O=C(CSC1=NCCS1)N1CCN(c2ccccc2)CC1,1.7%,-2.6%,-2.4%,-0.3%,26.4*,38.4*
O=C(c1ccc(Br)o1)N1CCC(c2nc3ccccc3[nH]2)CC1,39.8µM*,·,·,-11.8%,·,·
O=C(CNC(=O)c1ccccc1)NCC(=O)OCC(=O)c1ccc(F)cc1,6.0%,7.4%,-4.7%,-4.6%,1.8,17.4
CCCn1cc(S(=O)(=O)c2cccc(Cl)c2)c(=O)c2cc(F)c(N3CCCC3)cc21,4.0%,·,·,-0.1%,·,·
Clc1cccc(-n2ncc3c(NC4CCCCC4)ncnc32)c1,2.8%,·,·,2.2%,·,·
Cc1ccc(S(=O)(=O)N2CCC(C(=O)NC3CC(C)(C)NC(C)(C)C3)CC2)cc1C,-19.4%,15.6%,-5.6%,10.0%,-1.7,3.9
O=C(CSc1nnc(NC(=O)c2ccccc2F)s1)NCc1ccco1,-17.3%,·,-5.7%,-10.5%,34.5*,79.2*
COc1ccc(N2CCN(S(=O)(=O)c3ccc(OC)c(-c4noc(C)n4)c3)CC2)cc1,-0.7%,·,·,4.7%,-8.2,-1.7
O=C(Nc1nnc(Cc2ccccc2F)s1)c1ccccc1Cl,-13.1%,-13.5%,2.3%,4.9%,9.5,16.0
CCc1cc(C(c2ccccn2)N2CCN(C)CC2)c(NC(=O)c2ccccc2)s1 (configuration not stated),11.2µM*,4.7%,-6.9%,6.1%,-1.1,-9.8
O=C(NCC1(O)CCCCC1)C1CCC(=O)N(Cc2ccccc2F)C1 (configuration not stated),2.2%,3.2%,5.6%,3.5%,-3.4,-13.3
COc1ccccc1N(Cc1ccccc1)S(=O)(=O)c1cccc(C(=O)Nc2ccc(C(C)=O)cc2)c1,-0.8%,3.8%,-1.4%,-9.0%,45.9*,44.3*
CCCOc1ccc(CNC(=O)c2oc3ccc4c(c3c2C)C(=O)CC(C)(CC)O4)cc1 (configuration not stated),2.4%,·,·,1.9%,·,·
CCOc1ccc(-c2nc(Cn3c(=O)cc(-c4ccccc4)c4c(C)nn(C)c43)c(C)o2)cc1OC,6.2%,·,·,1.2%,·,·
